# Assay results: PubChem BioAssay (NCATS)
# Inconclusive results are not listed. Where a call stands in place of a potency, no number is given. Activity calls are given as the source filed them. Calls follow the shape of the dose curve; as a rule, active = well fitted curve in the direction sought with a large enough effect; inconclusive = small, poorly fitted or top-dose-only effect, or another doubt; inactive = no such curve, though single readings can be large; an effect the other way counts as inactive or inconclusive.
# What was measured:
# [1] = Quantitative High-Throughput drug screen in 47 multiple myeloma cell lines against the NCATS MIPE library collection: KHM11_PLB cell viability assay (AID 1918962); details: KHM11 myeloma cell viability, CellTiter-Glo ATP luminescence, 48 h; series mostly up to 45.8 µM; also: nearly all actives have a fitted effect of over 35% in size
# How it was run: (§1)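 Luminescent ATP measurement with CellTiter-Glo gives viability, scaled between DMSO-only wells (100%) and media-only wells (0%). Cells, 500 per well, faced library compounds for 48 hours at 37C.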
# [2] = Quantitative High-Throughput drug screen in 47 multiple myeloma cell lines against the NCATS MIPE library collection: H1112_PLB cell viability assay (AID 1918967; also: nearly all actives have a fitted effect of over 30% in size); details: H1112 myeloma cells viability, ATP luminescence, 48 h; series mostly up to 45.8 µM
# How it was run: (§2)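 Relative luminescence from CellTiter-Glo served as the viability signal, referenced to DMSO-treated (100%) and cell-free medium (0%) controls. Treatment lasted 48 hours at 37C with 500 cells per well.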
# [3] = Quantitative High-Throughput drug screen in 47 multiple myeloma cell lines against the NCATS MIPE library collection: Karpas25_ECACC cell viability assay (AID 1918968; also: nearly all actives have a fitted effect of over 35% in size); details: Karpas25 myeloma viability, CellTiter-Glo ATP, 48 h; series mostly up to 45.8 µM
# How it was run: as §2
# [4] = Quantitative High-Throughput drug screen in 47 multiple myeloma cell lines against the NCATS MIPE library collection: KMS12PE_JCRB cell viability assay (AID 1918972); details: KMS12PE myeloma viability, CellTiter-Glo ATP, 48 h; series mostly up to 45.8 µM; also: nearly all actives have a fitted effect of over 30% in size
# How it was run: (§3)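 Steps: seed 500 cells per well; pin-transfer MIPE 4.0 library; incubate 48 h at 37C, 5% CO2, humidified; add CellTiter-Glo, 5 min room temperature; read luminescence.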
# [5] = Quantitative High-Throughput drug screen in 47 multiple myeloma cell lines against the NCATS MIPE library collection: KMS27_JCRB cell viability assay (AID 1918970); details: KMS27 myeloma cells, CellTiter-Glo ATP viability, 48 h; series mostly up to 45.8 µM; also: nearly all actives have a fitted effect of over 30% in size
# How it was run: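 KMS27_JCRB myeloma cells, 500 per well, exposed 48 h at 37 C, 5% CO2 to MIPE 4.0 compounds. Viability from ATP by CellTiter-Glo luminescence, normalized to DMSO (100%) and medium-only (0%) wells.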
# [6] = Quantitative High-Throughput drug screen in 47 multiple myeloma cell lines against the NCATS MIPE library collection: KMS12BM_JCRB cell viability assay (AID 1918971); details: KMS12BM myeloma viability, CellTiter-Glo ATP, 48 h; series mostly up to 45.8 µM; also: nearly all actives have a fitted effect of over 35% in size
# How it was run: as §1
# [7] = Quantitative High-Throughput drug screen in 47 multiple myeloma cell lines against the NCATS MIPE library collection: JIM1_ECACC cell viability assay (AID 1918964); details: JIM1 myeloma viability, CellTiter-Glo ATP luminescence, 48 h; series mostly up to 45.8 µM
# How it was run: as §2
# [8] = Quantitative High-Throughput drug screen in 47 multiple myeloma cell lines against the NCATS MIPE library collection: INA6_PLB cell viability assay (AID 1918965; also: nearly all actives have a fitted effect of over 55% in size); details: INA6 myeloma viability, CellTiter-Glo ATP luminescence, 48 h; series mostly up to 45.8 µM
# How it was run: as §3
# [9] = Quantitative High-Throughput drug screen in 47 multiple myeloma cell lines against the NCATS MIPE library collection: JJN3_DSMZ cell viability assay (AID 1918966; also: nearly all actives have a fitted effect of over 50% in size); details: JJN3 myeloma cells viability, CellTiter-Glo ATP, 48 h; series mostly up to 45.8 µM
# How it was run: as §2
# [10] = Quantitative High-Throughput drug screen in 47 multiple myeloma cell lines against the NCATS MIPE library collection: JIM3_ECACC cell viability assay (AID 1918963; also: nearly all actives have a fitted effect of over 35% in size); details: JIM3 myeloma viability, CellTiter-Glo ATP, 48 h; series mostly up to 45.8 µM
# How it was run: as §1
# Potency is read from the fitted curve at half-maximal effect.
Structure (SMILES),Potency [1],Potency [2],Potency [3],Potency [4],Potency [5],Potency [6],Potency [7],Potency [8],Potency [9],Potency [10]
CC(=O)[C@H]1CC[C@H]2[C@@H]3CC=C4C[C@@H](O)CC[C@]4(C)[C@H]3CC[C@]12C,inactive,inactive,inactive,inactive,–,–,–,–,–,–
CC(C)NCC(O)c1ccc(NS(C)(=O)=O)cc1 (centres undefined),inactive,inactive,–,inactive,inactive,inactive,–,–,–,–
CCCc1cc(C(N)=S)ccn1,inactive,inactive,inactive,inactive,inactive,inactive,inactive,inactive,inactive,–
CCN1CCCC1CNC(=O)c1cc(S(N)(=O)=O)ccc1OC (centres undefined),inactive,–,–,inactive,–,–,inactive,–,–,–
NCCCC(O)(P(=O)(O)O)P(=O)(O)O,inactive,–,16.6 µM (active),inactive,inactive,–,–,–,–,inactive
COc1cc2nc(N3CCCN(C)CC3)nc(NC3CCN(Cc4ccccc4)CC3)c2cc1OC,2.35 µM (active),5.9 µM (active),–,2.35 µM (active),4.18 µM (active),14.8 µM (active),7.43 µM (active),2.35 µM (active),16.6 µM (active),–
O=C(O)CSCC(=O)NC1CCSC1=O (centres undefined),inactive,inactive,–,inactive,inactive,inactive,–,–,inactive,–
Cc1onc(-c2ccccc2Cl)c1C(=O)N[C@@H]1C(=O)N2[C@@H]1SC(C)(C)[C@@H]2C(=O)O,inactive,inactive,–,inactive,inactive,inactive,–,–,–,–
O=C(N[C@H](CO)[C@H](O)c1ccc([N+](=O)[O-])cc1)C(Cl)Cl,inactive,inactive,inactive,inactive,inactive,inactive,–,inactive,inactive,–
CCn1cc(C(=O)O)c(=O)c2cc(F)c(N3CCNCC3)nc21,inactive,inactive,inactive,–,inactive,–,–,inactive,inactive,–
OCc1ccc(-c2nn(Cc3ccccc3)c3ccccc23)o1,2.64 µM (active),–,9.35 µM (active),–,inactive,10.5 µM (active),–,–,–,inactive
CC1=C(C(=O)O)N2C(=O)[C@@H](NC(=O)C(N)c3ccccc3)[C@H]2SC1 (some centres undefined),inactive,inactive,–,inactive,–,–,–,–,–,0.0017 µM (active)
Oc1c(Cl)cc(Cl)c2cccnc12,26.4 µM (active),11.8 µM (active),9.35 µM (active),14.8 µM (active),16.6 µM (active),4.69 µM (active),8.33 µM (active),16.6 µM (active),8.33 µM (active),–
CC1CC2C3CCC4=CC(=O)C=C[C@]4(C)[C@@]3(F)[C@@H](O)C[C@]2(C)[C@@]1(O)C(=O)CO (some centres undefined),0.833 µM (active),inactive,–,inactive,inactive,–,0.0023 µM (active),–,–,–
C#CCN[C@@H]1CCc2ccccc21,inactive,inactive,–,inactive,–,11.8 µM (active),–,–,–,inactive
CNS(=O)(=O)CCc1ccc2[nH]cc(C3CCN(C)CC3)c2c1,1.18 µM (active),–,0.935 µM (active),–,–,2.64 µM (active),–,2.09 µM (active),0.0418 µM (active),–
O=c1cc(O)c(Cl)c[nH]1,inactive,inactive,–,6.62 µM (active),1.66 µM (active),–,6.62 µM (active),–,–,–
CCC(=O)O[C@]1(C(=O)CCl)[C@@H](C)C[C@H]2[C@@H]3CCC4=CC(=O)C=C[C@]4(C)[C@@]3(F)[C@@H](O)C[C@@]21C,inactive,inactive,–,16.6 µM (active),–,14.8 µM (active),–,–,–,–
N=C(N)c1ccc(OCCCCCOc2ccc(C(=N)N)cc2)cc1,3.32 µM (active),–,2.96 µM (active),5.9 µM (active),inactive,5.9 µM (active),inactive,3.72 µM (active),16.6 µM (active),–
Cc1cccc(Nc2ccncc2S(=O)(=O)NC(=O)NC(C)C)c1,inactive,inactive,inactive,inactive,inactive,16.6 µM (active),inactive,–,20.9 µM (active),–
NNC(=O)c1ccncc1,inactive,inactive,inactive,inactive,inactive,inactive,inactive,inactive,–,–
C[C@@H](NCCCc1cccc(C(F)(F)F)c1)c1cccc2ccccc12,inactive,inactive,inactive,18.7 µM (active),inactive,inactive,–,–,–,13.2 µM (active)
CC(C)(C#N)c1cc(Cn2cncn2)cc(C(C)(C)C#N)c1,inactive,inactive,inactive,inactive,inactive,–,–,inactive,2.35 µM (active),–
CN1CCCC(n2nc(Cc3ccc(Cl)cc3)c3ccccc3c2=O)CC1 (centres undefined),6.62 µM (active),1.87 µM (active),1.32 µM (active),–,–,4.18 µM (active),–,1.32 µM (active),2.96 µM (active),–
CCc1c2c(nc3ccc(OC(=O)N4CCC(N5CCCCC5)CC4)cc13)-c1cc3c(c(=O)n1C2)COC(=O)[C@]3(O)CC,1.48 µM (active),1.32 µM (active),–,0.526 µM (active),–,0.264 µM (active),–,0.469 µM (active),–,–
CN(C)c1ccc(C(=C2C=CC(=[N+](C)C)C=C2)c2ccc(N(C)C)cc2)cc1,0.0166 µM (active),0.0372 µM (active),0.0118 µM (active),0.0093 µM (active),–,0.0662 µM (active),0.105 µM (active),0.0093 µM (active),0.0187 µM (active),–

Structure (SMILES),Potency [1],Potency [2],Potency [3],Potency [4],Potency [5],Potency [6],Potency [7],Potency [8],Potency [9],Potency [10]
CO[C@@H]1[C@@H](OC(N)=O)[C@@H](O)[C@H](Oc2ccc3c(O)c(NC(=O)c4ccc(O)c(CC=C(C)C)c4)c(=O)oc3c2C)OC1(C)C,2.64 µM (active),inactive,5.9 µM (active),–,–,2.96 µM (active),–,–,–,5.26 µM (active)
O=P(O)(O)C(O)(Cc1cccnc1)P(=O)(O)O,inactive,inactive,–,inactive,inactive,–,–,–,–,inactive
Nc1nc(F)nc2c1ncn2[C@@H]1O[C@H](CO)[C@@H](O)[C@@H]1O,0.187 µM (active),0.526 µM (active),0.296 µM (active),0.235 µM (active),0.662 µM (active),0.209 µM (active),0.0935 µM (active),0.166 µM (active),0.235 µM (active),–
COc1cc(NCc2ccc3nc(N)nc(N)c3c2C)cc(OC)c1OC,8.33 µM (active),2.64 µM (active),4.18 µM (active),0.935 µM (active),0.59 µM (active),13.2 µM (active),2.96 µM (active),1.32 µM (active),3.72 µM (active),–
Nc1nc(N)nc(-c2cc(Cl)ccc2Cl)n1,inactive,inactive,–,inactive,inactive,inactive,–,–,inactive,–
Cc1nnc(C(=O)NC(C)(C)c2nc(C(=O)NCc3ccc(F)cc3)c(O)c(=O)n2C)o1,–,inactive,–,–,–,inactive,–,inactive,–,inactive
CNS(=O)(=O)Cc1ccc2[nH]cc(CCN(C)C)c2c1,–,inactive,–,inactive,inactive,inactive,inactive,–,–,inactive
COC(=O)Nc1nc2ccc(Sc3ccccc3)cc2[nH]1,–,–,–,0.833 µM (active),–,2.35 µM (active),0.833 µM (active),0.743 µM (active),10.5 µM (active),0.833 µM (active)
CC1=NN(c2ccccc2)C(=O)C1,–,inactive,–,inactive,inactive,–,inactive,13.2 µM (active),–,inactive
NC(=O)c1cccc(N)c1,–,inactive,–,inactive,–,–,–,inactive,–,inactive
COc1cc2c(Nc3ccc(Br)cc3F)ncnc2cc1OCC1CCN(C)CC1,–,–,–,–,–,18.7 µM (active),–,9.35 µM (active),18.7 µM (active),inactive
COC(=O)Nc1nc2ccc(C(=O)c3ccccc3)cc2[nH]1,–,2.64 µM (active),3.72 µM (active),–,–,1.48 µM (active),–,1.18 µM (active),2.64 µM (active),2.96 µM (active)
COc1cccc(N(C)C(=S)Oc2ccc3c(c2)CCCC3)n1,–,inactive,–,–,–,inactive,–,16.6 µM (active),–,inactive
COC(=O)Nc1nc2ccc(S(=O)c3ccccc3)cc2[nH]1 (centres undefined),–,–,–,–,–,–,–,18.7 µM (active),–,20.9 µM (active)
CN1CCN(c2c(F)cc3c(=O)c(C(=O)O)cn4c3c2OCN4C)CC1,–,inactive,inactive,inactive,inactive,–,–,inactive,inactive,inactive
NC(=O)c1cccnc1,–,inactive,inactive,inactive,0.003 µM (active),–,inactive,–,–,inactive
O=c1oc2c(O)c(O)cc3c(=O)oc4c(O)c(O)cc1c4c23,–,inactive,inactive,inactive,inactive,–,–,inactive,–,inactive
COc1cc(NS(=O)(=O)c2ccc(N)cc2)nc(OC)n1,–,inactive,inactive,inactive,inactive,inactive,–,inactive,inactive,inactive
C[C@@H](CN1CC(=O)NC(=O)C1)N1CC(=O)NC(=O)C1,–,16.6 µM (active),9.35 µM (active),1.66 µM (active),3.72 µM (active),–,inactive,10.5 µM (active),inactive,inactive
CCN(CC)CCn1c(=O)c(Cc2ccc(OC)cc2)nc2ccccc21,–,inactive,–,inactive,10.5 µM (active),inactive,inactive,–,–,inactive
CCC(=O)O[C@]1(C(=O)SCF)[C@H](C)C[C@H]2[C@@H]3C[C@H](F)C4=CC(=O)C=C[C@]4(C)[C@@]3(F)[C@@H](O)C[C@@]21C,–,20.9 µM (active),–,inactive,–,inactive,inactive,–,inactive,inactive
CC1=CC(=O)c2ccccc2C1=O,–,20.9 µM (active),9.35 µM (active),inactive,–,–,inactive,8.33 µM (active),13.2 µM (active),23.5 µM (active)
CCCCCCNC(=O)n1cc(F)c(=O)[nH]c1=O,–,5.26 µM (active),–,–,–,4.69 µM (active),–,11.8 µM (active),23.5 µM (active),16.6 µM (active)
C[C@@H]1CN(c2c(F)c(N)c3c(=O)c(C(=O)O)cn(C4CC4)c3c2F)C[C@H](C)N1,–,inactive,inactive,inactive,–,inactive,inactive,inactive,–,inactive
CC(C(=O)O)c1ccc2c(c1)CC(=O)c1ccccc1S2 (centres undefined),–,inactive,–,–,–,inactive,–,inactive,–,inactive
